Compound activity (PubChem BioAssay)
The full list was thinned out, with hits kept by preference.
a7 integrin act – activates integrin-mediated alleviation for muscular dystrophy | alpha7betagal myoblasts, beta-gal FDG fluorescence, 48 h | Potency, µM (doses to about 38.3 µM), for the others: top-dose activation, most hits filed as activators | 350,000 tested, 0.064% active;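 note: 100% = response of the positive control SU9516; nearly all actives have a fitted effect of over 60% in size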
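Alpha7betagal+/- myoblasts (passage 13) were plated 16-24 hr, then exposed to compounds (1:260 dilution of DMSO stock) for 48 hours at 37C. After MPER lysis, β-galactosidase reporter activity was read as FDG fluorescence (ex 480/em 540) after 30 minutes.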
ClpP mod – qHTS Assay for Activators of ClpP | ATP-dependent Clp protease proteolytic subunit (Bacillus subtilis (strain 168)), P80244 | purified B. subtilis ClpP, FRET peptide cleavage, 20 min | Potency, µM (doses to about 57.5 µM), for the others: at the highest dose activity change, negative = active | 340,000 tested, 1.9% active | AID 651965, 2013; active = well fitted falling curve with a large enough effect; inconclusive = small, poorly fitted or top-dose-only effect; inactive = no such curve, though single readings can be large or run the other way; note: the source files actives as falling curves though it sought activators and does not explain the sign; nearly all actives have a fitted effect of over 65% in size
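Purified B. subtilis ClpP, 10 microg/mL final in Tris/HCl pH8 with KCl, BSA, glycerol and Tween-20, cleaved an Abz/nitrotyrosine-quenched decapeptide. Fluorescence (ex 320, em 430) was read at 0 and 20 min at room temperature. Delta was normalized to 5.8 microM ADEP and DMSO/no-enzyme controls.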
p53 reactivation – restores transcriptional activity of mutant p53; Potency, µM (top dose mostly 92.2 µM), inactives show at the top dose activity change, positive = activation, most hits filed as activators; AID 504706; 320,000 tested, 0.063% active; H1299 p53-A138V BP100-luciferase reporter, luminescence, 24 h; note: % of control where 0% means no effect; nearly all actives have a fitted effect of over 45% in size
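p53-null H1299 cells stably carrying temperature-sensitive p53-A138V and a BP100-luciferase reporter were pinned with compounds (4-point, 1:5 series) and held 24 hrs at 37 deg C. Luminescence was read 10 min after detection reagent.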
Eya2 phos inh – inhibitors of human Eya2 phosphatase activity; O00167; recombinant Eya2, OMFP fluorescence dephosphorylation (OMFP is methylfluorescein phosphate); Potency, µM (top dose mostly 76.9 µM), for the others: at the highest dose activity, negative = inhibition, most hits filed as inhibitors; 330,000 tested, 0.006% active; AID 488837; note: % is set by controls: 0 for no effect and ±100 for the full control effect
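Eya2 protein (added as 0.2 uM solution) was preincubated with compound for 10 min at ambient temperature in 50 mM HEPES pH 7.5, 50 mM NaCl, 5 uM MgCl2, 0.05% BSA, 1 mM DTT. OMFP (added at 50 uM) then reacted 10 min; fluorescence read at 485/525 nm.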
Mm-Cpn inhibitor – blocks the Methanococcus maripaludis chaperonin Mm-Cpn; Potency, µM (highest dose often 76.9 µM), without a hit: at the highest dose activity, negative = inhibition, actives largely listed as inhibitors; 330,000 tested, 0.031% active; AID 504842; purified Mm-Cpn ATPase, ADP Transcreener TR-FRET; note: % is set by controls: 0 for no effect and ±100 for the full control effect; nearly all actives have a fitted effect of over 80% in size
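Eu-cryptate anti-ADP/ADP-d2 competition gives a ratio inversely related to ADP. Enzyme at 25 nM was pre-exposed to compound for 10 min, then given 10 uM ATP for 30 min, 37°C throughout.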
USP2a block – blocks human ubiquitin-specific protease USP2a; O75604; USP2 core, Ub-CHOP2 coupled fluorogenic reporter, 485/531; Potency, µM (top dose mostly 38.3 µM), for the others: at the highest dose activity change, negative = inhibition, hits mostly inhibitors; 330,000 tested, 0.01% active;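 note: plate controls were DMSO wells for no effect and full inhibition by NEM control for full effect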
Target sequence (O75604 whole entry, looked up): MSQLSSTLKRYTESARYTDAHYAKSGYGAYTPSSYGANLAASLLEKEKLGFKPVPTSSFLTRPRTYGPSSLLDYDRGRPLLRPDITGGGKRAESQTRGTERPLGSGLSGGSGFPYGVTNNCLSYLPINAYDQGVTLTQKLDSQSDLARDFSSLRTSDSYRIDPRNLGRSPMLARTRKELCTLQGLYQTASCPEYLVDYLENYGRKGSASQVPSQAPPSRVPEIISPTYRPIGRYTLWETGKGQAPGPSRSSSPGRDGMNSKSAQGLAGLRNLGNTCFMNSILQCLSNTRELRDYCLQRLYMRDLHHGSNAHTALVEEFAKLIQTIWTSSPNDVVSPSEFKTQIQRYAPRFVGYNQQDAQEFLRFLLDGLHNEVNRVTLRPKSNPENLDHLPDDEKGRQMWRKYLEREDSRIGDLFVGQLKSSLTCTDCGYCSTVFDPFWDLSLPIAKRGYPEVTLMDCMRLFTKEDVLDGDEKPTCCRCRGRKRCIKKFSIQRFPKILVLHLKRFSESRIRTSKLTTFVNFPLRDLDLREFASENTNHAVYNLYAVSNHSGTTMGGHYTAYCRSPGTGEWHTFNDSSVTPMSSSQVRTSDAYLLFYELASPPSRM
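Deubiquitinase activity read as fluorescence (485/531 nm) after Ub-CHOP2 cleavage activates the enterokinase reporter on its substrate; USP2 core 10nM, Ub-CHOP2 and substrate 25nM each, 30min compound preincubation then 60min RT; data normalized to NEM, curves fitted.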
Active calls of the source: *; ? = inconclusive; . = no result given; ! = a repeat was not active; [ ] = remark or other dose. Unless noted, calls come from the whole dose curve; as a rule, active = well fitted curve in the direction sought with a large enough effect; inconclusive = small, poorly fitted or top-dose-only effect, or another doubt; inactive = no such curve, though single readings can be large; an effect the other way counts as inactive or inconclusive. Potency is the fitted concentration of half-maximal effect.

SMILES	a7 integrin act	ClpP mod	p53 reactivation	Eya2 phos inh	Mm-Cpn inhibitor	USP2a block
C=C1C=C(C(F)F)n2ncc(C(=O)Nc3ccc(C(C)CC)cc3)c2N1 (centres undefined)	.	.	.	.	1%	.
CC(N)c1csc(Nc2ccc(C(=O)NCCCO)cn2)n1 (centres undefined)	.	-14%	.	.	.	.
CCc1ccc(C(=O)c2cn(CC(=O)Nc3ccc(C)c(C)c3)c3ccccc3c2=O)cc1	.	-3%	.	.	.	.
COCCNC(=O)c1c(N)n(-c2ccccc2)c2nc3ccccc3nc12	20%	18µM*	4%	-5%	?	3%
O=C([C@@H]1CC=C[C@@H]2CCN(C3CCCCC3)C(=O)[C@@H]21)N1CCOCC1	.	0%	.	.	.	.
CCC(=O)N1CCCc2cc(S(=O)(=O)N3CCC(C(=O)NC4CCC(C)CC4)CC3)ccc21 (centres undefined)	.	-6%	.	.	.	.
CC(NC(=O)c1cccc(S(=O)(=O)N2CCN(Cc3ccccc3)CC2)c1)c1ccccc1Cl (centres undefined)	-21%	-1%	.	.	.	.
Cc1cccc2c(C(O)c3c[nH]c4c(C)cccc34)c[nH]c12	.	4%	.	.	.	.
C=CCn1c(-c2ccc(OC)cc2)nc2nc3ccccc3nc21	-18%	25µM*	9%	13%	3%	-1%
COc1cccc(C(=O)Nc2ccc(Cl)c(-c3nc4ccccc4[nH]3)c2)c1	.	-20%	.	.	.	.
CCC(C)Sc1cccc(-c2nc3ccc(C)cn3c2NC2CCCCC2)c1 (centres undefined)	-34%	16µM*!	-1%	1%	-2%	2%
CCOC(=O)c1c(CN2CCCCC2)oc2ccc(O)cc12	-14%	28µM*	-1%	18%	-1%	-2%
Nc1c(C(=O)NCc2ccccc2)c2nc3ccccc3nc2n1-c1ccc2c(c1)OCO2	2%	22µM*	7%	12%	-3%	1%
COc1cc(OC)c2c(OC)cccc2n1	18%	18µM*	14%	3%	-17%	3%
Nc1c(Cl)cc(Cl)cc1C(=O)OCC(=O)NC1CC1	-12%	8.9µM*	1%	-41%	-2%	0%
CS(=O)(=O)N(Cc1ccc(C(=O)NC2CCCC2)cc1)c1ccccc1	10µM*	0%	-3%	-8%	0%	-1%
CCN1CCN(c2cc(C)c3cc(NC(=O)/C=C/c4cccc(Cl)c4)ccc3n2)CC1	.	-11%	.	.	.	.
CCCn1c(=O)[nH]c(=O)c2c1nc(-c1ccc3c(c1)OCCO3)n2CCN1CCOCC1	8%	32µM*	-26%	5%	0%	-1%
COc1ccc(-c2cc(NCCc3ccncc3)n3ncnc3n2)cc1	7%	32µM*	-8%	11%	-2%	0%
COC(=O)c1ccc(OC)c(Cn2c(=O)n(-c3cccc(Cl)c3)c(=O)c3c2c2cc(C)ccc2n3C)c1	.	4%	.	.	.	.
CC1CCN(c2oc(-c3ccc(COc4ccccc4)o3)nc2C#N)CC1	.	16µM*	.	.	.	.
O=C(NCCCN1CCCC1=O)c1cccc(NS(=O)(=O)c2ccccc2)c1	2%	35µM*	-4%	8%	-2%	2%
CC(C)c1ccc(S(=O)(=O)NCc2nc3cccnc3n2Cc2ccc(F)cc2)cc1	.	0%	.	.	.	.
Cc1cccc(CS(=O)(=O)Cc2ccc(C(=O)NCCCN3CCOCC3)o2)c1	12%	28µM*	-2%	10%	0%	5%
CCOCCCNC(=S)N1CCC(C(=O)c2ccc(C)cc2)CC1	1%	32µM*	.	-5%	2%	1%
SMILES	a7 integrin act	ClpP mod	p53 reactivation	Eya2 phos inh	Mm-Cpn inhibitor	USP2a block
CN(CC(=O)Nc1ccccc1Br)C(=O)c1ccccc1-c1nc2ccccc2s1	8%	28µM*	-39%	6%	-11%	-8%
Cc1cc(C)n2nc(N)nc2n1	6%	-2%	.	.	.	.
CCOC(=O)c1[nH]c2cc(OC)c(OC)cc2c1NC(=O)C(C)N1CCN(Cc2ccccc2)CC1 (centres undefined)	-6%	32µM*	-8%	-5%	-4%	-5%
O=C(C[n+]1ccncc1)c1cccc2ccccc12	.	1%	.	.	.	.
Cc1[nH]n2c(=O)c3c(nc2c1-c1cccc2ccccc12)CCC3	-9%	?	-1%	3%	1%	-1%
O=S(=O)(c1ccc(NC(=S)Nc2ccccc2)cc1)N1CCOCC1	-4%	0%	-9%	3%	-1%	2%
COc1cc2c(cc1OC)C(c1cc(-c3cc(Cl)ccc3Cl)oc1C)=NCC2	.	-10%	.	.	.	.
C/C(=N/Nc1cc(-c2ccccc2)nc(-c2ccccc2)n1)c1ccc(O)cc1	-59%	-12%	-4%	-11%	-1%	-2%
CC(C)Oc1cccc(-c2cc(C(=O)NC(=S)N(C)c3ccccc3C(=O)O)c3ccccc3n2)c1	?	6.3µM*	17%	0%	-1%	1%
CCN(Cc1ccccc1)S(=O)(=O)c1ccc(N2CCCCS2(=O)=O)cc1	.	-3%	.	.	.	.
CCOC(=O)C(C(=O)OCC)C1N=C(N)N=C2Oc3ccccc3N21 (centres undefined)	-17%	25µM*	19%	8%	1%	-1%
O=C(COc1ccccc1C(=O)Nc1ccccc1)Nc1ccccc1-c1ccccc1	.	-27%	.	.	.	.
O=C1Nc2ccc(Br)cc2/C1=C/C(=O)c1ccccc1	-52%	1%	.	.	.	.
O=C(NCCO)c1ccc2[nH]c3ccccc3c2c1	?	25µM*	-2%	-5%	0%	2%
COCc1c(C(=O)N/N=C(/C)c2ccccc2)nnn1-c1nonc1N	-15%	-1%	-2%	5%	-2%	-1%
COc1ccc2oc(C(=O)OCC(=O)NC(=O)NC(C)C)c(C)c2c1	-6%	32µM*	4%	0%	-2%	0%
O=C(CSC1=NCCS1)N1CCN(c2ccccc2)CC1	-28%	-2%	35µM*	4%	2%	0%
CCCCc1cc(=O)oc2cc(C)cc(OCC(=O)NCC3CCC(C(=O)O)CC3)c12 (centres undefined)	-29%	5%	.	0%	2%	0%
